Source: PubChem BioAssay AID1159580 (chemical genetic matrix, 2015)
The whole screen tested about 5,500 compounds, of which about 2,000 (36%) were called active. Not shown: some 18% with an inconclusive outcome. The list shows a part of the results. A number with no mark means an inactive call. Rule as the data show it: active = normalized growth mostly below about 0.91 (no sharp cut-off); inconclusive = no clear call, values can overlap the other calls; inactive = mostly above about 0.92.

Test: chemical genetic growth profiling, strain panel (AID 1159580);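 also: tested at 20 µM; growth read once vehicle control cultures reached saturation at 30 °C; 1 = growth at the plate median or of vehicle wells; lower values mean less growth of the strain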
Conditions: growth OD

CC[C@@H](C(=O)C(C)[C@@H](O)[C@H](C)CCc1ccc(C)c(O)c1C(=O)O)C1OC(CC)(C2CC[C@](O)(CC)[C@H](C)O2)C[C@@H]1C (some centres undefined)
normalized growth (S. cerevisiae deletion strains, locus YJR043C, strain POL32, active compounds read low): 1.02 | normalized growth (S. cerevisiae deletion strains, locus YJR066W, strain TOR1, active compounds read low): 0.928 | normalized growth (S. cerevisiae deletion strains, locus YJR075W, strain HOC1, active compounds read low): 1.01 | normalized growth (S. cerevisiae deletion strains, locus YKL068W, active compounds read low): 1 | normalized growth (S. cerevisiae deletion strains, locus YKL085W, strain MDH1 (second series), active compounds read low): 1.28 [resistant] (active) | normalized growth (S. cerevisiae deletion strains, locus YKL085W, strain MDH1, active compounds read low): 1.28 [resistant] (active) | normalized growth (S. cerevisiae deletion strains, locus YKL160W, strain elf1, active compounds read low): 1.05 | normalized growth (S. cerevisiae deletion strains, locus YKL190W, strain CNB1, active compounds read low): 1 | normalized growth (S. cerevisiae deletion strains, locus YKR001C, strain vps1, active compounds read low): 1.04 | normalized growth (S. cerevisiae deletion strains, locus YKR026C, strain gcn3, active compounds read low): 1.07 | normalized growth (S. cerevisiae deletion strains, locus YKR091W, strain srl3, active compounds read low): 1.07 | normalized growth (S. cerevisiae deletion strains, locus YLL001W, strain dnm1, active compounds read low): 1.1 [resistant] (active) | normalized growth (S. cerevisiae deletion strains, locus YLL026W, active compounds read low): 1.06 | normalized growth (S. cerevisiae deletion strains, locus YLL041C, strain sdh2, active compounds read low): 1.05 | normalized growth (S. cerevisiae deletion strains, locus YLR027C, strain aat2, active compounds read low): 1.05 | normalized growth (S. cerevisiae deletion strains, locus YLR039C, strain RIC1, active compounds read low): 1.26 | normalized growth (S. cerevisiae deletion strains, locus YLR058C, strain SHM2, active compounds read low): 1.02 | normalized growth (S. cerevisiae deletion strains, locus YLR102C, strain apc9, active compounds read low): 1.03 | normalized growth (S. cerevisiae deletion strains, locus YLR113W, strain HOG1, active compounds read low): 0.964 | normalized growth (S. cerevisiae deletion strains, locus YLR221C, strain rsa3, active compounds read low): 1.06 | normalized growth (S. cerevisiae deletion strains, locus YLR258W, strain gsy2, active compounds read low): 1.06 | normalized growth (S. cerevisiae deletion strains, locus YLR262C, strain YPT6 (second series), active compounds read low): 1.08 | normalized growth (S. cerevisiae deletion strains, locus YLR262C, strain YPT6, active compounds read low): 1.34 | normalized growth (S. cerevisiae deletion strains, locus YLR268W, strain sec22, active compounds read low): 0.996 | normalized growth (S. cerevisiae deletion strains, locus YLR320W, strain mms22, active compounds read low): 1.05 | normalized growth (S. cerevisiae deletion strains, locus YLR330W, strain CHS5, active compounds read low): 1.04 | normalized growth (S. cerevisiae deletion strains, locus YLR342W, strain FKS1 (second series), active compounds read low): 0.97 | normalized growth (S. cerevisiae deletion strains, locus YLR342W, strain FKS1, active compounds read low): 1.05 | normalized growth (S. cerevisiae deletion strains, locus YLR357W, strain rsc2, active compounds read low): 1.12 | normalized growth (S. cerevisiae deletion strains, locus YLR370C, strain arc18, active compounds read low): 1.04 | normalized growth (S. cerevisiae deletion strains, locus YLR371W, strain rom2, active compounds read low): 1 | normalized growth (S. cerevisiae deletion strains, locus YLR384C, strain iki3, active compounds read low): 1.08 | normalized growth (S. cerevisiae deletion strains, locus YLR418C, strain cdc73, active compounds read low): 0.959 | normalized growth (S. cerevisiae deletion strains, locus YML016C, strain PPZ1, active compounds read low): 1.03 | normalized growth (S. cerevisiae deletion strains, locus YML032C, strain rad52, active compounds read low): 1 | normalized growth (S. cerevisiae deletion strains, locus YML120C, strain ndi1, active compounds read low): 1.07 | normalized growth (S. cerevisiae deletion strains, locus YML124C, strain tub3, active compounds read low): 1.03 | normalized growth (S. cerevisiae deletion strains, locus YMR058W, strain fet3, active compounds read low): 1.04 | normalized growth (S. cerevisiae deletion strains, locus YMR078C, strain ctf18, active compounds read low): 1.06 | normalized growth (S. cerevisiae deletion strains, locus YMR125W, strain sto1, active compounds read low): 1.08 | normalized growth (S. cerevisiae deletion strains, locus YMR129W, active compounds read low): 1.07 | normalized growth (S. cerevisiae deletion strains, locus YMR205C, strain PFK2, active compounds read low): 1.04 | normalized growth (S. cerevisiae deletion strains, locus YMR223W, strain ubp8, active compounds read low): 0.996 | normalized growth (S. cerevisiae deletion strains, locus YMR231W, strain pep5, active compounds read low): 0.208 (active) | normalized growth (S. cerevisiae deletion strains, locus YMR307W, strain GAS1, active compounds read low): 0.967 | normalized growth (S. cerevisiae deletion strains, locus YNL067W, strain RPL9B, active compounds read low): 1.02 | normalized growth (S. cerevisiae deletion strains, locus YNL071W, strain lat1, active compounds read low): 1.06 | normalized growth (S. cerevisiae deletion strains, locus YNL153C, strain GIM3, active compounds read low): 1.04 | normalized growth (S. cerevisiae deletion strains, locus YNL183C, strain NPR1, active compounds read low): 0.923 | normalized growth (S. cerevisiae deletion strains, locus YNL209W, strain ssb2, active compounds read low): 1.07 | normalized growth (S. cerevisiae deletion strains, locus YNL233W, strain BNI4, active compounds read low): 1.02 | normalized growth (S. cerevisiae deletion strains, locus YNL248C, strain rpa49, active compounds read low): 1.05 | normalized growth (S. cerevisiae deletion strains, locus YNL250W, strain rad50, active compounds read low): 0.997 | normalized growth (S. cerevisiae deletion strains, locus YNL271C, strain bni1, active compounds read low): 0.996 | normalized growth (S. cerevisiae deletion strains, locus YNL298W, strain CLA4, active compounds read low): 0.978 | normalized growth (S. cerevisiae deletion strains, locus YNL307C, strain MCK1, active compounds read low): 1.05 | normalized growth (S. cerevisiae deletion strains, locus YNL322C, strain KRE1 (second series), active compounds read low): 1.08 | normalized growth (S. cerevisiae deletion strains, locus YNL322C, strain KRE1, active compounds read low): 1.02 | normalized growth (S. cerevisiae deletion strains, locus YNR049C, strain mso1, active compounds read low): 1.07 | normalized growth (S. cerevisiae deletion strains, locus YNR052C, strain pop2, active compounds read low): 1.01 | normalized growth (S. cerevisiae deletion strains, locus YOL006C, strain TOP1, active compounds read low): 0.716 | normalized growth (S. cerevisiae deletion strains, locus YOL012C, strain htz1): 1.09 | normalized growth (S. cerevisiae deletion strains, locus YOL147C, strain pex11, active compounds read low): 1.02 | normalized growth (S. cerevisiae deletion strains, locus YOR001W, strain rrp6, active compounds read low): 1.01 | normalized growth (S. cerevisiae deletion strains, locus YOR061W, strain CKA2, active compounds read low): 1 | normalized growth (S. cerevisiae deletion strains, locus YOR069W, strain VPS5, active compounds read low): 1.02 | normalized growth (S. cerevisiae deletion strains, locus YOR070C, strain gyp1, active compounds read low): 1.06 | normalized growth (S. cerevisiae deletion strains, locus YOR080W, strain dia2, active compounds read low): 1.06 | normalized growth (S. cerevisiae deletion strains, locus YOR083W, strain WHI5, active compounds read low): 1.07 | normalized growth (S. cerevisiae deletion strains, locus YOR106W, strain vam3, active compounds read low): 0.557 (active) | normalized growth (S. cerevisiae deletion strains, locus YOR136W, strain idh2, active compounds read low): 1.02 | normalized growth (S. cerevisiae deletion strains, locus YOR144C, strain elg1, active compounds read low): 1.02 | normalized growth (S. cerevisiae deletion strains, locus YOR184W, strain ser1, active compounds read low): 0.997 | normalized growth (S. cerevisiae deletion strains, locus YOR231W, strain MKK1, active compounds read low): 0.963 | normalized growth (S. cerevisiae deletion strains, locus YOR265W, strain rbl2, active compounds read low): 1.05 | normalized growth (S. cerevisiae deletion strains, locus YOR270C, strain vph1, active compounds read low): 0.597 (active) | normalized growth (S. cerevisiae deletion strains, locus YOR290C, strain snf2, active compounds read low): 1.06 | normalized growth (S. cerevisiae deletion strains, locus YOR316C, strain cot1, active compounds read low): 1.03 | normalized growth (S. cerevisiae deletion strains, locus YPL051W, strain arl3, active compounds read low): 0.944 | normalized growth (S. cerevisiae deletion strains, locus YPL078C, strain atp4, active compounds read low): 1.05 | normalized growth (S. cerevisiae deletion strains, locus YPL106C, strain sse1, active compounds read low): 1.09 | normalized growth (S. cerevisiae deletion strains, locus YPL240C, strain hsp82, active compounds read low): 1.06 | normalized growth (S. cerevisiae deletion strains, locus YPL256C, strain CLN2, active compounds read low): 0.982 | normalized growth (S. cerevisiae deletion strains, locus YPR119W, strain clb2, active compounds read low): 1.05 | normalized growth (S. cerevisiae deletion strains, locus YPR141C, strain kar3, active compounds read low): 1.02 | normalized growth (S. cerevisiae deletion strains, locus YPR163C, strain tif3, active compounds read low): 1.07 | normalized growth (S. cerevisiae deletion strains, locus YPR167C, strain met16, active compounds read low): 1.02 | normalized growth (S. cerevisiae deletion strains, strain wtn01, active compounds read low): 1.02 | normalized growth (S. cerevisiae strains, strain wild type, active compounds read low): 1.01
